Bioassay records from PubChem BioAssay.
In the library only some 1.6% were active in any assay of this set; here they are far more common.
MLLE-PAM2 inh: blocks PAM2 peptide binding to the PABP1 MLLE domain; AID 588489; inhibition, % at 20 µM; 0.36% of 360,000 active; GST-MLLE / FITC-PAM2 fluorescence polarization; P11940; in the data active means inhibition above about 35%, passing the limit was not always enough
PERK inhibitor: human PERK inhibition, primary cell-based screen; CHO PERK-DD fusion, SEAP luminescence translation reporter; inhibition, % at 5.6 µM; 0.17% of 220,000 active;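 active means inhibition above the mean inhibition of all tested compounds plus 3 SD, set separately per screening campaign, cut at about 2.9% in these data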;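 further: PERK kinase domain activated by AP20187 dimerizer at 100 nM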
eIF4H FP inh: inhibitors of RNA binding by human eIF4H; 0.94% of 290,000 active; inhibition, % at 35 µM; eIF4H fluorescence polarization binding assay; Q15056; AID 2012;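 further: calls also rest on retests at 20 µM and on dose response follow-up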
eIF4E-4G inh: blocks eIF4E binding to eIF4G. P63073+Q04637. TR-FRET eIF4E-eIF4GI(517-606) binding, 2 h. inhibition, % at 21.7 µM. 0.37% of 220,000 active. AID 782;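 active means inhibition above about 30%, limit read from the data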
PABP polyA inh: PABP-poly(A) binding inhibition. P11940. PABP-poly(A) RNA binding, fluorescence polarization. calls only at 35 µM. 1% of 290,000 active. AID 2014;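 further: calls also rest on retests at 20 µM and on dose response follow-up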
Hits are given with their value; 0 = inactive; ? = inconclusive; - = not tested or not shown; + = active, no number. Unless noted, how the calls were made is not given here.

SMILES	MLLE-PAM2 inh	PERK inhibitor	eIF4H FP inh	eIF4E-4G inh	PABP polyA inh
O=C1/C(=C/c2ccc(Br)cc2)Oc2cc(O)ccc21	0	-	0	-	+
CCn1c(C)c(C(C)=O)c(N2CCN(c3ccccc3)CC2)nc1=S	0	0	128	0	+
COCCCNC(=O)/C(C#N)=c1\s/c(=C\c2ccccc2OC(F)F)c(=O)n1CCCOC	0	0	55	0	0
Cc1ccc(-n2c(C(C)n3nc(C)c([N+](=O)[O-])c3C)n[nH]c2=S)cc1 (centres undefined)	0	0	+	0	0
CCOC(=O)C1CCCN(c2cc(=O)n(-c3ccccc3Cl)c(=O)[nH]2)C1 (centres undefined)	0	3.3	0	0	0
Cc1cccnc1NC1(C(F)(F)F)N=C2SCCN2C1=O (centres undefined)	0	0	0	0	0
F[B-](F)(F)COc1ccccc1	0	-	-	-	-
COC(=O)COc1ccc(C2Nc3c(Cl)ccc(C(=O)O)c3C3C=CCC32)cc1 (centres undefined)	0	0	0	0	+
CCn1c(C)c(C(C)=O)c(N2CCCCC2)nc1=S	0	0	0	0	0
CCN(CC)C(=O)C(c1ccccc1)S(=O)(=O)N1CCOCC1 (centres undefined)	0	-	-	-	-
O=C(O)c1cccc(-n2cccc2/C=N/O)c1	0	0	92	0	+
CN(C)c1ccc(CC(=O)N2CCCCC2c2cc(C(=O)Nc3cccc(C#N)c3)no2)cc1 (centres undefined)	0	-	-	-	-
Nc1c(C(=O)Nc2ccccc2F)sc2nc(-c3cccnc3)ccc12	0	0	0	0	0
CC(OC(=O)c1cc(=O)[nH]c2ccccc12)C(=O)Nc1ccccc1F (centres undefined)	0	-	-	-	-
CC(C)CN=Cc1c(O)c([N+](=O)[O-])cc2oc3c(c12)CCCC3	0	0	?	0	0
O=C(COC(=O)CCc1c[nH]c2ccccc12)Nc1ccccc1	0	-	-	-	-
C=CCNC(=S)/N=c1/ccccn1CC	0	0	0	0	0
COc1ccc(OC)c(S(=O)(=O)N2CCC(C(=O)NC3CCCCCC3)CC2)c1	0	-	0	-	0
COc1ccccc1NC(=O)CSc1nnc(CCC(=O)Nc2ccccc2F)n1C	0	3.9	0	0	0
Cc1cccc(N(C)C(=O)CCS(=O)(=O)c2cc3c(cc2Cl)NC(=O)CO3)c1	39	-	0	-	0
CCN1CCN(CCNC(=O)c2ccc3c(c2)N(Cc2ccc(F)cc2)C(=O)/C(=C/c2ccccc2)S3)CC1	0	0	0	37	0
Cc1ccnc(SCC(=O)N2CCc3ccccc32)n1	0	-	0	-	0
O=C(OCc1nc2ccccc2s1)c1ccc(Br)o1	0	0	7.1	0	+
COc1ccc(OCC(=O)NC(=S)Nc2ccc(S(=O)(=O)Nc3cc(OC)nc(OC)n3)cc2)cc1	49	0	0	0	0
Cc1ccc(-n2c(SCc3cc(=O)n4ccsc4n3)nnc2-c2cccnc2)c(C)c1	0	0	60.3	0	0
SMILES	MLLE-PAM2 inh	PERK inhibitor	eIF4H FP inh	eIF4E-4G inh	PABP polyA inh
Cc1nc(CSc2nsc(/C=C/N(C)C)c2C#N)cs1	0	0	?	0	0
Cc1ccc(S(=O)(=O)NCc2ccccc2)cc1C(=O)NCCc1ccc(S(N)(=O)=O)cc1	0	-	-	-	-
O=C(O)C[C@@H]1C(=O)O[C@@H]2C(COC(=O)c3cc(O)c(O)c(O)c3)O[C@@H](OC(=O)c3cc(O)c(O)c(O)c3)[C@@H](OC(=O)c3cc(O)c(O)c4c3[C@H]1[C@H](O)C(=O)O4)[C@H]2OC(=O)c1cc(O)c(O)c(O)c1 (some centres undefined)	-	-	87	38	+
O=C(COC(=O)COc1ccccc1[N+](=O)[O-])NC1CCCCC1	0	-	-	-	-
C/C=C\C(=O)Nc1cccc(C2=NOC3(C2)C[C@H](C(N)=O)N(C(=O)/C=C/CC)C3)c1 (some centres undefined)	0	-	0	0	0
Cc1cc2cc(CNS(=O)(=O)c3ccc4ccccc4c3)ccc2n1C	43	0	0	0	0
N#Cc1c(-c2ccco2)cc(-c2cccnc2)nc1N	0	0	96	0	+
CC(C)(C)OC(=O)C[C@@H]1C/C=C\C[C@@H](CC(=O)N(CCO)Cc2ccccc2)C(=O)N2CCC[C@@H]2COC1=O	0	-	-	-	-
COc1cc(NC(C)CCCNC(C)C)c2ncccc2c1OC (centres undefined)	43.8	-	-	-	-
Cc1cn(CC(=O)c2ccccc2)c2ccccc12	0	-	0	-	0
NC(=O)C(=O)N/N=C/c1c2ccccc2cc2ccccc12	0	-	0	-	0
O=C1NC(c2ccccn2)Nc2sc3c(c21)CCC3 (centres undefined)	0	0	0	0	0
O=[N+]([O-])c1cccc(C(=S)N2CCN(c3ccccc3)CC2)c1	62.8	0	0	0	0
O=C(NCc1cccs1)c1ccc(Cl)c(S(=O)(=O)N2CCOCC2)c1	0	-	-	-	-
O=C(CSc1nncc2ccccc12)N1CCOCC1	41.8	0	0	0	0
O=S(=O)(c1ccc(=S)[nH]c1)N1CCCCCC1	0	-	-	-	-
COc1ccccc1NS(=O)(=O)c1ccc(C)c(C(=O)N2CCN(c3ccc(O)cc3)CC2)c1	0	-	-	-	-
Cc1cccc(OC2CCN(Cc3nc(CC4CC4)no3)CC2)c1	0	3.0	0	0	0
CCCCOCCCn1c(-c2ccco2)nc2nc3ccccc3nc21	0	0	?	54	?
CC(C)OC(=O)c1sc2nc(-c3ccccc3)ccc2c1N	0	0	0	0	0
COC(=O)c1ccc(CNC(=O)C2CCC(=O)N(CCN3CCOCC3)C2)cc1 (centres undefined)	0	-	0	-	0
COC(=O)c1c(NC(=S)Nc2ccc(C(=O)N3CCOCC3)cc2)sc2c1CCC2	0	3.0	0	0	0
O=C1CC(c2ccco2)CC(O)=C1C=NCC1CCNCC1 (centres undefined)	0	0	94	0	+
CC1=CC(C)C(C[N+]2(C)CCCCC2)C(C)C1 (centres undefined)	0	0	0	0	+
O=C(Oc1ccccc1N1C(=O)C2CCCCC2C1=O)c1ccc(Cl)cc1 (centres undefined)	0	0	0	0	0
SMILES	MLLE-PAM2 inh	PERK inhibitor	eIF4H FP inh	eIF4E-4G inh	PABP polyA inh
CC(c1nc2ccccc2c(=O)[nH]1)N(C)c1ccc2ccccc2c1 (centres undefined)	42	0	0	0	0
O=[N+]([O-])c1cccc(C(=S)N2CCN(c3ccccc3F)CC2)c1	46.4	0	0	0	0
COc1ccc(C2CN=NC2C(=O)c2ccccc2)cc1 (centres undefined)	0	0	0	0	0
Cc1c(C(C)C[C@H](C)O)oc(=O)c2c1Oc1c(C)c(C(C)C[C@H](C)O)oc(=O)c1C2 (some centres undefined)	0	-	-	-	-
C=CCn1c(=O)/c(=C/c2ccc(C)o2)s/c1=C(/C#N)C(=O)c1ccccc1	0	0	?	0	+
CCCCc1c(O)nc(SCC(=O)Nc2cccc3ccccc23)n(-c2ccccc2OC)c1=O	41	-	0	-	0
O=C(CNC(=O)c1ccccc1F)N/N=C/c1cc(Br)ccc1OC(=O)/C=C/c1ccco1	0	0	83.7	0	0
C=CCc1cccc(C=Nc2cc(Br)ccc2O)c1O	0	0	78.0	0	0
Cc1c(C)n(O)c2ccc3nonc3c12	0	0	0	0	0
COc1ccc(S(=O)(=O)NCCc2c[nH]c3ccc(C)cc23)cc1	0	-	0	-	0
